Data as given in PubChem BioAssay AID1159580 (chemical genetic matrix, 2015).
Hit rate of the full screen: of about 5,500 compounds, about 2,000 (36%) were called active. Not shown: some 18% with an inconclusive outcome. Rule as the data show it: active = normalized growth mostly below about 0.91 (no sharp cut-off); inconclusive = no clear call, values can overlap the other calls; inactive = mostly above about 0.92. The list shows a part of the results.

Assay: chemical genetic growth profiling, strain panel (AID 1159580);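 also: tested at 20 µM; growth read once vehicle control cultures reached saturation at 30 °C; 1 = growth at the plate median or of vehicle wells; lower values mean less growth of the strain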
Details: S. cerevisiae deletion strains, growth OD

Measured: normalized growth

C=CC1C2=CCOC(=O)C2=COC1OC1OC(CO)C(O)C(O)C1O (configuration not stated)
inactive: locus YAL021C, strain ccr4, active compounds read low 1.02 | locus YAL026C, strain drs2, active compounds read low 1.02 | locus YAL030W, strain snc1, active compounds read low 1.02 | locus YBL061C, strain skt5, active compounds read low 1.01 | locus YBR009C, strain hhf1, active compounds read low 1.02 | locus YBR023C, strain chs3, active compounds read low 1.01 | locus YBR171W, strain sec66, active compounds read low 1.02 | locus YBR231C, strain swc5, active compounds read low 1.02 | locus YBR279W, strain paf1, active compounds read low 1.01 | locus YCL011C, strain gbp2, active compounds read low 1.02 | locus YCL016C, strain dcc1, active compounds read low 1.01 | locus YCL061C, strain MRC1, active compounds read low 1.02 | locus YCL069W, strain vba3, active compounds read low 1.02 | locus YCR088W, strain abp1, active compounds read low 1.02 | locus YDL005C, strain med2, active compounds read low 1.01 | locus YDL040C, strain nat1, active compounds read low 1.02 | locus YDR001C, strain nth1, active compounds read low 1.02 | locus YDR069C, strain doa4, active compounds read low 1.02 | locus YDR137W, strain rgp1, active compounds read low 1.08 | locus YDR159W, strain sac3, active compounds read low 1.02 | locus YDR195W, strain ref2 1.01 | locus YDR297W, strain sur2, active compounds read low 1.02 | locus YDR334W, strain swr1, active compounds read low 1.02 | locus YDR335W, strain msn5, active compounds read low 1.02 | locus YDR392W, strain spt3, active compounds read low 1.02 | locus YEL003W, strain gim4, active compounds read low 1.02 | locus YEL037C, strain rad23, active compounds read low 1.02 | locus YEL061C, strain CIN8 (second series), active compounds read low 1.03 | locus YER015W, strain faa2, active compounds read low 1.01 | locus YER016W, strain bim1, active compounds read low 1.02 | locus YER111C, strain swi4, active compounds read low 1.01 | locus YER155C, strain BEM2 (second series), active compounds read low 1.05 | locus YFR010W, strain ubp6, active compounds read low 1.03 | locus YGL167C, strain pmr1, active compounds read low 1.02 | locus YGL173C, strain kem1, active compounds read low 1.02 | locus YGL227W, strain vid30, active compounds read low 1.03 | locus YGL240W, strain doc1, active compounds read low 1.02 | locus YGL253W, strain hxk2, active compounds read low 1.03 | locus YHR013C, strain ard1, active compounds read low 1.04 | locus YHR027C, strain rpn1, active compounds read low 1.02 | locus YHR142W, strain chs7, active compounds read low 1.04 | locus YJL092W, strain hpr5, active compounds read low 1.01 | locus YJL095W, strain BCK1 (second series), active compounds read low 1.02 | locus YJL115W, strain asf1, active compounds read low 1.03 | locus YJL129C, strain trk1, active compounds read low 1.04 | locus YJL154C, strain vps35, active compounds read low 1.01 | locus YJL164C, strain tpk1, active compounds read low 1.02 | locus YJL166W, strain qcr8, active compounds read low 1.02 | locus YJL187C, strain SWE1, active compounds read low 1.02 | locus YKL160W, strain elf1, active compounds read low 1.01 | locus YKR026C, strain gcn3, active compounds read low 1.02 | locus YKR091W, strain srl3, active compounds read low 1.02 | locus YLL001W, strain dnm1, active compounds read low 1.02 | locus YLL026W, active compounds read low 1.01 | locus YLL041C, strain sdh2, active compounds read low 1.02 | locus YLR027C, strain aat2, active compounds read low 1.01 | locus YLR221C, strain rsa3, active compounds read low 1.02 | locus YLR258W, strain gsy2, active compounds read low 1.01 | locus YLR262C, strain YPT6 (second series), active compounds read low 1.03 | locus YLR320W, strain mms22, active compounds read low 1.03 | locus YLR342W, strain FKS1, active compounds read low 1 | locus YLR357W, strain rsc2, active compounds read low 1 | locus YLR370C, strain arc18, active compounds read low 1.03 | locus YLR384C, strain iki3, active compounds read low 1.01 | locus YML120C, strain ndi1, active compounds read low 1.02 | locus YMR058W, strain fet3, active compounds read low 1.02 | locus YMR125W, strain sto1, active compounds read low 1.03 | locus YMR129W, active compounds read low 1.02 | locus YMR205C, strain PFK2, active compounds read low 1.03 | locus YMR231W, strain pep5, active compounds read low 1.03 | locus YNL071W, strain lat1, active compounds read low 1.02 | locus YNL209W, strain ssb2, active compounds read low 1.01 | locus YNL248C, strain rpa49, active compounds read low 1.05 | locus YNL322C, strain KRE1 (second series), active compounds read low 1.02 | locus YNR049C, strain mso1, active compounds read low 1.01 | locus YOR001W, strain rrp6, active compounds read low 1.01 | locus YOR070C, strain gyp1, active compounds read low 1.02 | locus YOR080W, strain dia2, active compounds read low 1.02 | locus YOR083W, strain WHI5, active compounds read low 1.01 | locus YOR106W, strain vam3, active compounds read low 1.02 | locus YOR265W, strain rbl2, active compounds read low 1.01 | locus YOR270C, strain vph1, active compounds read low 1.11 | locus YOR290C, strain snf2, active compounds read low 1.02 | locus YPL051W, strain arl3, active compounds read low 1.01 | locus YPL078C, strain atp4, active compounds read low 1.04 | locus YPL106C, strain sse1, active compounds read low 1.02 | locus YPL240C, strain hsp82, active compounds read low 1
